Measurements: paper PMC5540273 (PLoS ONE, 2017)

test system: CSF1R; details: concentration: 1 μM, replicates: in singlicate; n = 1
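Also: KINOMEscan kinase panel screen.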

| SMILES | %Inh |
| --- | --- |
| CCc1nc(-c2cccc(C)c2)c(-c2ccncc2)s1 | 0% |
| COc1cc(OC)cc(-c2cc3cnc(N)nc3nc2NC(=O)NC(C)(C)C)c1 | 73% |
| Nc1ncnc2c1ncn2-c1cccc(F)c1 [SKF-97560] | 20% |
| COc1cc2ncn(-c3cc(OCc4ccncc4)c(C(N)=O)s3)c2cc1OC [GSK336313] | 15% |
| Fc1cccc(CSc2nnc(-c3ccc4c(c3)CCO4)o2)c1 | 0% |
| CCC(=O)c1c(-c2ccccc2)c2cc(Cl)ccc2c(=O)n1Cc1cc(S(C)(=O)=O)n(CCC(C)(C)O)n1 | 16% |
| CCn1c(-c2ccoc2)nc2cnccc21 [SB-733887] | 8% |
| CCc1ccc(-c2ccc3c(c2)-c2nn(C)cc2S(=O)(=O)N3C)cc1 | 0% |
| COc1ccc(-c2coc3ccc(-c4nnc(SCc5cccc(C#N)c5)o4)cc23)cc1 | 2% |
| COC(=O)c1c(-c2ccccc2)c2cc(C)ccc2c(=O)n1Cc1ccccc1 | 17% |
| Cl.NS(=O)(=O)c1cccc(Nc2cc(-c3ccc(F)cc3)n[nH]2)c1 [GW824645] | 9% |
| COC(=O)c1c(-c2ccccc2)c2cc(Br)ccc2c(=O)n1Cc1ccc(NC(=O)CCC(=O)O)cc1 | 9% |
| COc1ccc(CNC(=O)NC2CCN(c3ccnc(Nc4ccc(F)cc4)n3)C2)cc1 (centres unmarked) [GSK1379706] | 16% |
| CCS(=O)(=O)c1ccc(OC)c(Nc2ncc(-c3ccc(F)cc3)o2)c1.Cl [GW591947] | 0% |
